40 compounds from ChEMBL document CHEMBL3988442, “University of Dundee, Small-Polar-MMV Screening Library” (2021) can be followed below.

The target of this experiment is T1, Tyrosyl-tRNA synthetase, putative (Trypanosoma cruzi (strain CL Brener)) (UniProt Q4DSP6).
T1 sequence (whole entry): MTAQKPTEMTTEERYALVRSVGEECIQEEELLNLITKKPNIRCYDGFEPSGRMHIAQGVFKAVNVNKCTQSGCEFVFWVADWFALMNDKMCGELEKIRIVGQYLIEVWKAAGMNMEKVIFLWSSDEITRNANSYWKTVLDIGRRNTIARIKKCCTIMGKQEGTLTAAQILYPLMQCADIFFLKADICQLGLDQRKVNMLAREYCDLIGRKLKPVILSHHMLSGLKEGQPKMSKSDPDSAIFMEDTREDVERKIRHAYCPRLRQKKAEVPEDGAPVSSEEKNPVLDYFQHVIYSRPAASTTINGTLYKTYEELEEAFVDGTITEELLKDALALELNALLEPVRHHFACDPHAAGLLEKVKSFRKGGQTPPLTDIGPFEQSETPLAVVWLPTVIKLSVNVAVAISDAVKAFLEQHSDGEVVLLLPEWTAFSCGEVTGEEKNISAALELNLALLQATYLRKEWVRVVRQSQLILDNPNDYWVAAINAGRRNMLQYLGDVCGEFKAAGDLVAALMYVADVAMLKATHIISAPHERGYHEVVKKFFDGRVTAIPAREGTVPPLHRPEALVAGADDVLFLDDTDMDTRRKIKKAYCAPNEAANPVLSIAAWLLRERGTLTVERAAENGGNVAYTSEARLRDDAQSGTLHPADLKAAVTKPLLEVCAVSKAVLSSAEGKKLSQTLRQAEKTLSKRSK
The experiment is described as follows: Trypanosoma cruzi tyrosyl tRNA synthetase (TcYRS) _High Tyrosine SOP. In kind it is functional. More on the design: scale not given: in the data most compounds retested in dose-response had high values. To be noted: 30 µM.
For the compound `c1cnn(Cc2nnc(C3CCN(C4CCOCC4)CC3)n2C2CC2)c1`, the Percent Effect stood at 7.1%.
For the compound `CCOc1ccccc1C(CC(=O)Nc1ccc(C)cn1)NC(C)=O` (stereo not given), the Percent Effect is 8.33%.
As for `Cc1nc(C)n(CC2CN(Cc3cccnc3)CCO2)n1` (stereo not given), the figure is 9.36%; as for `CCOc1ccc(C#N)cc1NCC(=O)Nc1cc(F)ccc1F`, 7.39%; as for `COCC1CN(C(=O)C2=CCCCC2)Cc2cnn(CC3CC3)c21` (stereo not given), 7.41%.
As for `O=S1(=O)COCCN1Cc1cccc(Cl)c1`, the figure is 8.99%; as for `COCCN(Cc1nc2c(cnn2C)c(=O)[nH]1)Cc1ccco1`, 9.36%; as for `O=C(c1ccc(F)cc1)N1CCN2C[C@H](OCc3ccccn3)C[C@H]2C1`, 7.57%.
To `CCO[C@@H]1CCN(C(=O)c2ccc[nH]2)[C@@H]1Cc1cnn(C)c1` belongs 4.25%.
As for `O=C1C[C@H]2[C@@H](CCN2C(=O)c2ccccc2)N1CCN1CCOCC1`, the Percent Effect is 2.08%.
To `CC(NC(=O)NCCCn1cccn1)c1ccc2c(c1)NC(=O)CO2` (stereo not given) belongs 8.37%; to `CCc1nc(C(=O)N2CCCC2)nn1-c1ccccc1Cl`, 7.39%; to `CN(CCOc1cccc(CNC(=O)C2CC2)c1)C1CCOCC1`, -0.529%.
On to `CC(C)C1CN(C(=O)c2ccc(N3CCCC3)nc2)CCS1` (stereo not given), for which the Percent Effect was 4.3%.
As for `O=C(CCn1ccccc1=O)Nc1ccc(F)c(Cl)c1`, the figure is 4.3%; as for `CCS(=O)(=O)c1ccccc1N1CCC(NC(=O)NC2CCCC2)CC1`, 6.93%.
To `O=C(NS(=O)(=O)c1cc(Cl)sc1Cl)c1cccc2c1OCCO2` belongs -22.6%.
Consider `CN(C)C(=O)CNC(=O)c1ccc(Cl)cc1F`, for which the Percent Effect amounted to 6.38%.
With `COc1cccc(N2CCN(CCC(=O)NC3CCCC3)CC2)c1`, the Percent Effect was determined as 9.57%.
As for `c1csc(CN2Cc3nccn3CC(Cn3cncn3)C2)n1` (stereo not given), the figure is 4.17%; as for `Cc1cc2nc(SCC(=O)N3CCCC3)n(-c3ccccc3)c(=O)c2[nH]1`, 6.38%; as for `Cc1ccc(CN2CCCC3(CCN(S(C)(=O)=O)C3)C2)o1` (stereo not given), 6.38%.
On to `CC(NC(=O)NCC1(N2CCCCC2)CCCCC1)c1nncn1C` (stereo not given), for which the Percent Effect stood at 9.36%.
To `CCOc1ncccc1C(=O)N(C)Cc1ncc(C)c(OC)c1C` belongs 5.71%; to `Cc1cc(C[C@@H]2COC[C@H]2NCc2ccc(Br)s2)on1`, -2.15%; to `CC(C)N1CCC(Cc2cncc(-c3ccccc3C(=O)O)n2)CC1`, 5.32%.
As for `Cc1ccc2oc(CNC(C)c3nnc4n3CCCC4)cc2c1` (stereo not given), the figure is 11.9%.
To `CC(=O)N1CCN(C(=O)NCc2csc(Br)c2)CC1` belongs 7.92%.
Consider `CCc1noc(C(C)N2CCN(Cc3nc(C)c(C)o3)CC2)n1` (stereo not given), for which the Percent Effect was -5.39%.
As for `CC(C)c1csc(C2CCCN(C(=O)c3ncccn3)C2)n1` (stereo not given), the figure is -3.23%; as for `CC(C)(C)N1CC(C(=O)N2CCN(CCn3cccc3)CC2)CC1=O` (stereo not given), 4.92%; as for `CC(C)c1nc(C2CCCN2CCc2ccncc2)no1` (stereo not given), 2.91%.
Turning to `CC(=O)NCc1ccc(C(=O)N2CCCC2c2cnn(C)c2)o1` (stereo not given), the Percent Effect is -0.493%.
With `CC(C)NC(=O)c1n[nH]c(-n2cnnc2)n1`, the Percent Effect amounted to 4.23%.
As for `Cc1cc(C)n(CC2CN(Cc3nc(-c4ccoc4)no3)CCO2)n1` (stereo not given), the figure is 3.45%; as for `Cc1nn(C)c(N2CCOCC2)c1CNCc1ccc(Cl)s1`, 11.4%.
`CC(=O)N1CCCN(c2nccc(-c3cn(C)nc3C)n2)CC1`: the Percent Effect is 0.546%.
To `Cc1scc(C(=O)N2CCC3(CCCN(C)C3=O)C2)c1-c1ccccc1` (stereo not given) belongs -2.65%; to `Cc1cccc2[nH]c(C3CCN(C(=O)c4ccnn4C)CC3)nc12`, 9.68%; to `Cc1cccc(CN2CCc3c(nc(N4CCCCC4C)[nH]c3=O)C2)n1` (stereo not given), 7.53%.
